In PubChem BioAssay AID602409 (Sanford-Burnham Center for Chemical Genomics, 2012):
This is one part of the list. The source made the active and inactive calls.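 Rule for the calls: active = mean inhibition over four retests above 40%; inactive = the rest.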

target: C-X-C chemokine receptor type 6 (Homo sapiens) (UniProt O00574); experiment: CXCR6 receptor antagonists, confirmation, cell-based, single concentration, beta-arrestin, luminescence (AID 602409); conditions: CHO-K1 CXCR6 PathHunter beta-arrestin, at 20 µM, hits give high values;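 note: receptor stimulated with 10 nM CXCL16 agonist; beta-galactosidase fragment complementation upon beta-arrestin recruitment to receptor; plate controls were CXCL16 plus DMSO for no effect and DMSO without CXCL16 for full effect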
Sequence (O00574 whole entry, looked up, the tested form may be a part): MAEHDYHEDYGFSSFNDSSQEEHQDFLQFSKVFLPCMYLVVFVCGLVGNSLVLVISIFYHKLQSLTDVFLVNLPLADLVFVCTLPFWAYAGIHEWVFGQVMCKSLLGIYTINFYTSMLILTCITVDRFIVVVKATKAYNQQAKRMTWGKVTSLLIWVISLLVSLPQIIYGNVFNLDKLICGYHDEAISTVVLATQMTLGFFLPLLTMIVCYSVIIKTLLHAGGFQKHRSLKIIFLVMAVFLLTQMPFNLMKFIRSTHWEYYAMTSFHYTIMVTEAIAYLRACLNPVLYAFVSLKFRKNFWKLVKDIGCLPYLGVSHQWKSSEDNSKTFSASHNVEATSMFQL

inhibition, inactive:
CCCCNC(=S)N/N=C1\CCCCc2ccccc21 24.7%
O=C(C1CC(=O)N(C2CCCCC2)C1)N1CCN(c2ccccc2)CC1 (centres undefined) 3.17%
O=C(Nc1ccccc1)c1nnsc1S(=O)(=O)c1ccc(Cl)cc1 19.7%
CCCCCCCCCCOC(=O)Cn1c(COc2cccc(OC)c2)[n+](C)c2ccccc21 4%
COCCCNC(=S)NC(=O)c1ccc([N+](=O)[O-])cc1 19.8%
CC(=O)Nc1cc(-c2ccc(N3CCN(C)CC3)cc2)cn2c(-c3ccc(F)cc3)cnc12 31.3%
Cc1cc(C(=O)NCCCc2ccccc2)no1 9.46%
CCC(=O)OCCNc1nc(-c2ccccc2)nc2ccccc12 11.6%
CCOCCCN1C(=O)C2C(C(=O)Nc3ccc(OCC)cc3)C3C=CC2(O3)C1C(=O)NC1CCCCC1 (centres undefined) -4.97%
Cc1c(C(=O)NCCN(C)C)oc2ccc(S(=O)(=O)N3CCCC3)cc12 10.1%
CCCCCCCCCCOC(=O)C[N+](C)(C)CC1CCCCC1O (centres undefined) 14.4%

inhibition, active:
COc1cccc2sc(N(CCCN(C)C)C(=O)CCS(=O)(=O)c3ccccc3)nc12 81%
COc1ccc(-c2csc(Cc3nc(O)cs3)n2)cc1 77%
CC(=O)/C(=N\Nc1ccc(Cl)cc1Cl)Sc1cccc2cccnc12 81%
C/C(=N\NC(=O)Cc1ccc(Cl)cc1)c1ccccn1 104%
O=[N+]([O-])/C=C/c1ccc2c(ccn2Cc2ccccc2)c1 76.2%
COC(=O)/C=C\C(=O)Nc1cccc([N+](=O)[O-])c1 45.6%
O=C1C=CC(=O)N1c1ccc(N2CCCCC2)cc1 63.5%
Cc1cc(C)nc(S/C=C/C(=O)c2ccccc2)n1 41.5%
CCN(CC)CCn1c(N)c(S(=O)(=O)c2ccccc2)c2nc3ccccc3nc21 55%
O=C(CSc1cccc2cccnc12)N/N=C/c1cccnc1 67.2%
CC(C)N=C1CCCC1C(=S)SSC(=S)C1CCCC1=NC(C)C (centres undefined) 94.9%
O=C(Nc1ccccc1Cl)/C(Cl)=C(\Cl)S(=O)c1ccccc1 (centres undefined) 81%
Cc1ccc(-n2[nH]c(C)c(/C=N/N3C(=O)c4cccc5cccc(c45)C3=O)c2=O)cc1 60.2%
